Screening data (PubChem)
Only some compounds are listed: those with a hit (about 2.9% of all), similar ones and a draw of the others.
Pol iota inh: blocks human DNA polymerase iota activity; Q9UNA4; Pol iota fluorescent replication assay, 10 min; Potency, µM (highest dose often 115 µM), inactives show at the highest dose activity, negative = inhibition, usual class: inhibitors; 390,000 tested, 1% active; AID 588590; further: potency means the concentration at half of the fitted maximal effect
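Pol iota at 10 nM preincubated 15 min with compounds at room temperature; reaction started with fluorescent substrate, 50 nM final. Fluorescence read kinetically at 0 and 10 min; buffer-only wells as negative control.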
ALOX12 inh: ALOX12 (human) lipoxygenase inhibition. P18054. purified 12hLO, xylenol orange hydroperoxide absorbance. Potency, µM (top dose mostly 108 µM), without a hit: top-dose activity change, negative = inhibition, most hits filed as inhibitors. 580,000 tested, 1.1% active. AID 1671190; further: potency means the concentration at half of the fitted maximal effect; on the % scale 0 is the no-effect control and ±100 the full control effect
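Purified human 12hLO (150 nM final) in 25 mM Hepes, 0.01% Triton X-100, pH 7.0 was preincubated 15 min at room temperature with compound. Then 40 uM arachidonic acid was added, 30 min. Hydroperoxide was read by Fe-XO absorbance ratio 573/405 nm.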
PI5P4Ka inh: inhibitors of human PI5P4K alpha | P48426 | PI5P4Kalpha enzyme, ADP-Glo luminescence, 60 min; active compounds read low | max response, % | 330,000 tested, 1.2% active | AID 652105; active means max response of -50% or lower; inconclusive means between -30% and -50%; inactive means -30% or higher; further: value at the top dose of about 77 µM; on the % scale 0 is the no-effect control and ±100 the full control effect
Target sequence (P48426 whole entry, looked up): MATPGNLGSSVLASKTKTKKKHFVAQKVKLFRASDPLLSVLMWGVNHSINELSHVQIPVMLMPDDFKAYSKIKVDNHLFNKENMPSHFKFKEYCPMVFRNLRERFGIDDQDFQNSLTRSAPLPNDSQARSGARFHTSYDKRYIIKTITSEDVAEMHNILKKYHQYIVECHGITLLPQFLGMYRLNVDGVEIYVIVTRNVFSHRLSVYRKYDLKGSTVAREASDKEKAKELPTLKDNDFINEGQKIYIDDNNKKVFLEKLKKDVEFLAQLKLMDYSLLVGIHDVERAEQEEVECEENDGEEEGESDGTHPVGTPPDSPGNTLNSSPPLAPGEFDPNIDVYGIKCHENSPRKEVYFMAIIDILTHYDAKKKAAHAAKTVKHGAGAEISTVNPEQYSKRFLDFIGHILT
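Controls without substrate or without enzyme flank wells where PI5P4Kalpha converts substrate using 5 microM ATP (final). Incubation lasts 60 minutes at room temperature; ADP formed is read by ADP-Glo luminescence.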
Pol kappa inh-1: blocks human DNA polymerase kappa activity; Q9UBT6; purified Pol kappa, fluorescent DNA synthesis assay, 10 min; Potency, µM (series often up to 107 µM), for inactives: at the top dose activity, negative = inhibition, usual class: inhibitors; 400,000 tested, 0.53% active; AID 588579; further: potency means the concentration at half of the fitted maximal effect; on the % scale 0 is the no-effect control and ±100 the full control effect
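Fluorescent qHTS in 1536-well format: enzyme (10 nM) and compound sat 15 min at room temperature before 50 nM substrate (final) was added. Signal taken at 0 and 10 min; no-enzyme buffer wells were negative controls.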
POLB inh: inhibitors of human DNA polymerase beta. P06746. Pol beta primer extension/strand displacement, fluorescence kinetic. Potency, µM (top dose mostly 114 µM), without a hit: top-dose activity change, negative = inhibition, usual class: inhibitors. 340,000 tested, 1.3% active. AID 485314; further: potency means the concentration at half of the fitted maximal effect; on the % scale 0 is the no-effect control and ±100 the full control effect
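10 nM enzyme + cpd, 15 min RT; start with substrate 50 nM final; read 0 min and after 10 min RT. Corrected, normalized data; 4-parameter Hill curve fit.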
Pol eta inh-1: blocks human DNA polymerase eta activity; Q9Y253; recombinant Pol eta, fluorescent DNA replication assay; Potency, µM (titrated, usually from 114 µM), without a hit: at the top dose activity change, negative = inhibition, hits mostly inhibitors; 390,000 tested, 1.2% active; AID 588591; further: potency means the concentration at half of the fitted maximal effect; on the % scale 0 is the no-effect control and ±100 the full control effect
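Pol eta (10 nM) was preincubated with compounds for 15 min at room temperature, after which fluorescent replication substrate (50 nM final) was added to start the reaction. Fluorescence was read kinetically at 0 and 10 min.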
BAZ2B inh: inhibits human BAZ2B bromodomain, hit validation | AlphaScreen BAZ2B / biotin-H3K14Ac peptide displacement | shares compounds with Pol kappa inh-1 | Potency, µM, hits mostly inhibitors | 25 tested, 100% active; calls by dose curve
AlphaScreen ctr: interferes with AlphaScreen signal in BAZ2B counterscreen | AID 588859 | Potency, µM (top dose mostly 57.1 µM), for the others: top-dose activity change, negative = inhibition, usual class: inhibitors | 25 tested, under 10 active | AlphaScreen biotin-His6 peptide bead counterscreen, signal decrease | shares compounds with Pol kappa inh-1;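 active means clear concentration-dependent signal drop in the bead assay lacking the target, so a primary-screen artifact; inconclusive means weak, partial or single-dose response; inactive means no response, so a real primary hit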
TbPGK inh: TbPGK inhibition, hit validation; shares compounds with Pol kappa inh-1; TbPGK coupled GAPDH assay, Kinase-Glo luminescence; Potency, µM (highest dose often 57.5 µM), for inactives: top-dose activity change, negative = inhibition, usual class: inhibitors; 500 tested, 79% active; AID 686980; further: potency means the concentration at half of the fitted maximal effect; on the % scale 0 is the no-effect control and ±100 the full control effect; nearly all actives have a fitted effect of over 65% in size
Pol iota confirm: Inhibitors of human DNA polymerase iota, confirmation. shares compounds with Pol kappa inh-1. Pol iota primer extension, TAMRA/BHQ fluorescence. Potency, µM, usual class: inhibitors. 1,500 tested, 77% active. AID 720496; further: potency means the concentration at half of the fitted maximal effect
Pol kappa inh-2: confirmation of human DNA polymerase kappa inhibitors | Potency, µM, usual class: inhibitors | purified Pol-kappa, fluorescent strand-displacement substrate | 920 tested, 76% active | shares compounds with Pol eta inh-1 | AID 720501; further: potency means the concentration at half of the fitted maximal effect
Pol eta inh-2: confirmation of human DNA polymerase eta inhibitors. shares compounds with Pol eta inh-1. 2,600 tested, 64% active. AID 720502. Pol eta primer extension, TAMRA/BHQ fluorescence, 10 min. Potency, µM, usual class: inhibitors; further: potency means the concentration at half of the fitted maximal effect
Starred values were filed as active, the others as inactive; ? = inconclusive; nt = not tested or not shown; [ ] = dose if it differs, or a comment. Unless noted, the call rests on the fitted dose curve; in most records, active means well fitted curve in the direction sought with a large enough effect; inconclusive means small, poorly fitted or top-dose-only effect, or another doubt; inactive means no such curve, though single readings can be large; an effect the other way counts as inactive or inconclusive.

SMILES	Pol iota inh	ALOX12 inh	PI5P4Ka inh	Pol kappa inh-1	POLB inh	Pol eta inh-1	Pol iota confirm	Pol kappa inh-2	Pol eta inh-2	others
NC(=O)c1ccc(N=Cc2c(O)n(Cc3ccco3)c(=O)[nH]c2=O)cc1	11µM*	-5%	-79*	50µM*	?	22µM*	30*	30*	48*	TbPGK inh=9.2µM*
CCN1C(=O)/C(=C/c2ccc3c(c2)CCN3CCCCl)C(=O)NC1=S	14µM*	?	-73*	45µM*	28µM*	13µM*	67*	nt	43*
CC[C@H]1CN2CC[C@H]1C[C@@H]2CN(Cc1ccc(SC)cc1)Cc1ccc(SC)cc1	nt	-24%[176 µM]	nt	nt	nt	nt	nt	nt	nt
Cc1ccc(N2C(=O)NC(=O)/C(=C/c3ccc(-c4ccc(C(=O)O)c(Cl)c4)o3)C2=O)cc1	20µM*	-24%	?	-91%	14µM*	8.9µM*	?	nt	30*
CNCc1cn(C[C@H]2CC3CCN2C[C@@H]3C(=O)N(C)C)nn1 (stereo partly drawn)	nt	67%[176 µM]	nt	nt	nt	nt	nt	nt	nt
Cc1ccc2c(C)c3ccc4ccccc4c3c[n+]2c1	79µM*	-15%	3	40µM*	nt	?	27*	4.7*	nt
CC1=NOC2(CCCN(CC3CCCCC3)C2)C1 (stereo not drawn)	nt	3%[12.5 µM]	nt	nt	nt	nt	nt	nt	nt
COCC(=O)NC[C@H]1C[C@@H]2CCN1C[C@@H]2c1cc(-c2ccc3ccccc3c2)nn1C	nt	121%[176 µM]	nt	nt	nt	nt	nt	nt	nt
Cc1ccccc1C(=O)N1CCC2(CC1)NCc1ccccc1-n1ccnc12	nt	20%	nt	nt	nt	nt	nt	nt	nt
C=Cc1cc(OC)c2c(c1)c(=O)oc1c2cc(OC)c2c(O)ccc(C3OC(C)C(O)C(C)(O)C3O)c21 (stereo not drawn)	2.5µM*	17%	17	4µM*	nt	1.4µM*	4.7*	nt	11*
Cc1cc(/C=C2\C(=O)NC(=O)N(Cc3ccccc3Cl)C2=O)c(C)n1-c1ccc(C(=O)O)cc1	8.9µM*	?	-52*	50µM*	16µM*	10µM*	21*	nt	24*
COC(=O)C(O)(c1ccc(N=Cc2ccccc2O)c(C)c1)C(F)(F)F (stereo not drawn)	127%	12%	-5	-8%	30%	-15%	nt	nt	nt
Cc1cc(/C=C2\C(=O)NC(=O)N(Cc3ccccc3)C2=O)c(C)n1-c1ccc(Cl)c(C(=O)O)c1	8.9µM*	?	-94*	18µM*	3.5µM*	1.8µM*	24*	24*	21*	TbPGK inh=6.5µM*
Cc1nc(NC(=O)c2ccccc2)sc1-c1csc(Nc2ccc(C(=O)O)cc2)n1	?	-7%	?	-26%	16%	18µM*	42*	38*	43*	BAZ2B inh=28*;AlphaScreen ctr=-17%
Cc1[nH]nc2c1C(c1ccc(OCC(N)=O)cc1)SCC(=O)N2 (stereo not drawn)	nt	4%	nt	nt	nt	nt	nt	nt	nt
ClC1=C(Cl)[C@]2(Cl)[C@@H]3[C@@H](Cl)[C@H]4O[C@H]4[C@@H]3C1(Cl)C2(Cl)Cl	nt	1%	nt	nt	nt	nt	nt	nt	nt
